Screening results deposited in PubChem BioAssay by National Center for Advancing Translational Sciences (NCATS).
FLuc counter = inhibits or activates purified firefly luciferase, miR-21 counter-screen; P08659; purified FLuc, Km substrates, luminescence inhibition; Potency, µM (highest dose often 57.5 µM), without a hit: top-dose activity change, negative = inhibition, hits mostly inhibitors; 6.9% of 360,000 active; AID 588342;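 note: plate controls were vehicle for no effect and reference inhibitor for full effect; nearly all actives have a fitted effect of over 55% in size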
Target sequence (P08659 whole entry, looked up): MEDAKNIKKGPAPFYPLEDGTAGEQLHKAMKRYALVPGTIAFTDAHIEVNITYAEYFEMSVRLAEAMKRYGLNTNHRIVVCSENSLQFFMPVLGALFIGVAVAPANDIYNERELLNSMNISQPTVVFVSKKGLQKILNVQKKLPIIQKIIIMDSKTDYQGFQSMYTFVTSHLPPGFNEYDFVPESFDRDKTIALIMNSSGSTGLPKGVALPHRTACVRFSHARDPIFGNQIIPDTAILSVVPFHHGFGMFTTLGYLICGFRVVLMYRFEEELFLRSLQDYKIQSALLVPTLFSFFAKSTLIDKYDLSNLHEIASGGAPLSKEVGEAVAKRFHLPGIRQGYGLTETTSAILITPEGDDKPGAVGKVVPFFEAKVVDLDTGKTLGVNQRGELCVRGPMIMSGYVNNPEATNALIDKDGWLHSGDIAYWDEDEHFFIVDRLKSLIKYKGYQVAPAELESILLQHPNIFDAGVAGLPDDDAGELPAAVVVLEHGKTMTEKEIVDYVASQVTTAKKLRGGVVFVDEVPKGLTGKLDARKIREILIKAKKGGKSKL
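Purified P. pyralis luciferase (10nM final) with 10uM D-luciferin and 10uM ATP (Km levels) in 50mM Tris acetate pH 7.5, 10mM Mg acetate, 0.01% Tween-20, 0.05% BSA; qHTS 6-point titration, ~60 µM downward; luminescence read.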
SMN2 splice enh = increases expression of the SMN2 splice variant; HEK293 SMN2-luciferase splicing reporter, luminescence, 30-36 h; Potency, µM (top dose mostly 46.1 µM), without a hit: at the highest dose activity change, positive = activation, usual class: activators; 2.8% of 210,000 active; AID 1458; note: % of control where 0% means no effect; nearly all actives have a fitted effect of over 55% in size
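HEK293 cells carry an SMN2 minigene-luciferase reporter in which exon 7 inclusion puts luciferase in frame. Cells were seeded at 2000 cells/well, attached for 10-12 hours, then exposed to compounds for 30-36 hours at 37C before ONE-Glo luminescence.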
Rab9 promoter act = activates the Rab9 promoter. Huh7 Rab9 promoter-luciferase reporter, luminescence, 24 h. Potency, µM (highest dose often 9.22 µM), for inactives: at the top dose activation, negative = inhibition, actives largely listed as activators. 2.8% of 320,000 active. AID 485297; note: % of control where 0% means no effect; nearly all actives have a fitted effect of over 60% in size
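Steps: seed 1500 Huh7 Rab9-luc cells per well, rest 2 h at 37 °C; add compound in DMSO; incubate 24 h; add luciferase reagent, 10 min ambient; read luminescence.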
ELG1 genotoxic = inducers of genotoxicity in HEK293T ELG1-luciferase cells; HEK293T ELG1-luciferase reporter, luminescence, 16 h; Potency, µM (highest dose often 46 µM), for inactives: top-dose activity change, positive = activation, most hits filed as activators; 1.3% of 330,000 active; note: % of control where 0% means no effect; nearly all actives have a fitted effect of over 60% in size
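Step 1: seed 2,000 HEK293T ELG1-luciferase cells per well. Step 2: add compound or DMSO, incubate 16 hr at 37 °C. Step 3: ONE-Glo, 30 min at room temperature, read luminescence.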
NPC1 prom act = NPC1 promoter activation | Huh7 NPC1 promoter luciferase reporter, 24 h | Potency, µM (doses to about 9.22 µM), for the others: at the top dose activation, hits mostly activators | 2.4% of 320,000 active; note: % of control where 0% means no effect; nearly all actives have a fitted effect of over 60% in size
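In 1536-well qHTS, Huh7 cells harboring an NPC1 promoter–luciferase construct received compound for 24 h; activation was quantified by luminescence following luciferase reagent addition.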
Luc counter = blocks Kinase-Glo luciferase, a counter-screen artifact | Q27757 | Potency, µM (highest dose often 38.3 µM), without a hit: top-dose activity change, negative = inhibition, most hits filed as inhibitors | Kinase-Glo luciferase, ATP luminescence, 8 min | 0.28% of 200,000 active; note: % is set by controls: 0 for no effect and ±100 for the full control effect; nearly all actives have a fitted effect of over 60% in size
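Compounds were added to a substrate mix at pH 7.2 (50 mM imidazole, 10 uM ATP, within the enzyme's linear range), followed by Kinase-Glo detection reagent; luminescence was measured after 8 minutes at ambient temperature.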
Starred values were filed as active, the others as inactive; ? = inconclusive; · = no result given; [ ] = remark or other dose. In the library only some 7.3% were active in any assay of this set; here they are far more common. Calls come from the whole dose curve; as a rule, active = well fitted curve in the direction sought with a large enough effect; inconclusive = small, poorly fitted or top-dose-only effect, or another doubt; inactive = no such curve, though single readings can be large; an effect the other way counts as inactive or inconclusive. Potency is the fitted concentration of half-maximal effect.

SMILES | FLuc counter | SMN2 splice enh | Rab9 promoter act | ELG1 genotoxic | NPC1 prom act | Luc counter
COc1ccc(NC(=O)c2cc(C)on2)cc1 | 21µM* | 11µM* | 2.8µM* | ? | 2.8µM* | -5%
CC[C@]12c3[nH]c4ccc(Cl)cc4c3CCN1C(=O)[C@@H](CC(=O)NC(C)(C)C)C[C@@H]2C(=O)N1CCN(C(=O)c2ccco2)CC1 | · | · | · | -1% | · | ·
CCOc1ccc(NC(=O)CCNC(=O)c2ccco2)cc1 | -5% | · | -3% | 9% | 0% | ·
Cc1cnc2cc(Cl)c(Cl)cc2n1 | -2% | -3% | -2% | 0% | -8% | 1%
CC(=O)c1cccc(NC(=O)c2ccc(C)c(S(=O)(=O)N3CCOCC3)c2)c1 | -2% | · | -2% | -3% | -2% | ·
O=C(Nc1ccccc1)Nc1cccc(-c2cn3cccnc3n2)c1 | 9.5µM* | -1% | ? | -8% | 10% | -3%
Cc1ccc(N2C(=O)c3ccc(N)cc3C2=O)cc1 | 7.6µM* | · | 4µM* | 3.7µM* | 3.5µM* | ·
Cn1c(Cn2nnc3ccccc32)nnc1SCC(=O)Nc1ccc2c(c1)OCO2 | 8% | 2% | -3% | -3% | -1% | 1%
O=C(/C=C/c1ccc(Cl)cc1)Nc1ccc(N2CCCCC2)cc1 | -3% | -10% | -13% | 1% | 3% | 2%
O=C(Nc1ccccc1)N1CCN(C(=O)c2nsc3ccccc23)CC1 | -6% | · | · | · | · | ·
CCC(C(=O)Nc1cc(-c2cn3cccnc3n2)ccc1C)c1ccccc1 (stereo not given) | 0% | · | · | · | · | ·
O=C(CSc1cccs1)Nc1cccc2ccccc12 | 13µM* | 13µM* | ? | ? | ? | 0%
Cc1cc(C)cc(NC(=O)COC(=O)CCCC2=NS(=O)(=O)c3ccccc3N2)c1 | -16% | -14% | -2% | -1% | -5% | 0%
CC(C)(C=O)Cc1cc(C(C)(C)C)c(O)c(C(C)(C)C)c1 | -1% | -15% | 11%[46.1 µM] | -2% | 7%[46.1 µM] | -4%
COC(=O)COc1ccc2c(c1)O/C(=C\c1ccco1)C2=O | 3.4µM* | · | 13% | 0% | 1% | ·
Fc1ccc(/C=N/NC(=S)Nc2cccnc2)cc1 | ? | 1% | 27% | 23µM* | 16% | -9%
COc1ccc(/C=C/C(=O)NC(=S)N2CCN(c3ccccn3)CC2)cc1OC | 24µM* | · | -3% | -4% | -4% | 0%
Cc1nc(NCc2ccco2)c2c3c(sc2n1)CCC3 | 2% | 22µM* | 14% | 1% | -14% | -2%
CN(CC(=O)Nc1ccccc1Cl)C(=O)c1cccc(S(=O)(=O)N2CCN(c3ccc(F)cc3)CC2)c1 | 3.4µM* | · | 2.2µM* | 1.8µM* | 1.4µM* | ·
O=C(N/N=C/C(Br)=C/c1ccccc1)C1CC1 | ? | · | 2.8µM* | 10% | 29% | 5%
CCCOc1cccc(-c2nnc(NC(=O)c3ccco3)s2)c1 | 27µM* | · | 20% | ? | -6% | ·
CC(C)c1ccc(CNc2ccc(N3CCOCC3)cc2)cc1 | ? | -58% | 3% | ? | 11% | 1%
Cc1[nH]c2ccccc2c1/C=N/NC(=O)c1cccc([N+](=O)[O-])c1 | ? | -3% | -3% | -4% | -7% | 1%
COc1ccccc1OCC(=O)Nc1ccc(Cl)cc1 | ? | ? | 20% | 14% | 13% | 1%
Cc1ccc(NC(=O)Nc2cc(Cl)ccc2C2COC(=O)C2=N)cc1 (stereo not given) | -2% | 3% | 1% | 1% | 2% | 2%
Cc1ccc(Nc2c(-c3ccc(N4CCOCC4)cc3)nc3cnccn23)cc1 | 5.4µM* | · | 16% | ? | 17% | ·
COc1cc(C=O)ccc1OCc1ccncc1 | ? | · | 1% | 1% | -7% | ·
